Holding throughout (design): scale not given: direction of the effect not stated beside the values
Experiment [1] addresses Protein translocase subunit SecA (Escherichia coli (strain K12)) (UniProt P10408). Briefly: Assay to Identify E. coli SecA ATPase Inhibitors. Type of experiment: functional. The conditions noted are these: 30 µM.
Experiment [2] concerns the target T1, Ubiquitin-activating enzyme e1, putative (Leishmania donovani (strain BPK282A1)) (UniProt E9BSI1).
T1 sequence (whole entry): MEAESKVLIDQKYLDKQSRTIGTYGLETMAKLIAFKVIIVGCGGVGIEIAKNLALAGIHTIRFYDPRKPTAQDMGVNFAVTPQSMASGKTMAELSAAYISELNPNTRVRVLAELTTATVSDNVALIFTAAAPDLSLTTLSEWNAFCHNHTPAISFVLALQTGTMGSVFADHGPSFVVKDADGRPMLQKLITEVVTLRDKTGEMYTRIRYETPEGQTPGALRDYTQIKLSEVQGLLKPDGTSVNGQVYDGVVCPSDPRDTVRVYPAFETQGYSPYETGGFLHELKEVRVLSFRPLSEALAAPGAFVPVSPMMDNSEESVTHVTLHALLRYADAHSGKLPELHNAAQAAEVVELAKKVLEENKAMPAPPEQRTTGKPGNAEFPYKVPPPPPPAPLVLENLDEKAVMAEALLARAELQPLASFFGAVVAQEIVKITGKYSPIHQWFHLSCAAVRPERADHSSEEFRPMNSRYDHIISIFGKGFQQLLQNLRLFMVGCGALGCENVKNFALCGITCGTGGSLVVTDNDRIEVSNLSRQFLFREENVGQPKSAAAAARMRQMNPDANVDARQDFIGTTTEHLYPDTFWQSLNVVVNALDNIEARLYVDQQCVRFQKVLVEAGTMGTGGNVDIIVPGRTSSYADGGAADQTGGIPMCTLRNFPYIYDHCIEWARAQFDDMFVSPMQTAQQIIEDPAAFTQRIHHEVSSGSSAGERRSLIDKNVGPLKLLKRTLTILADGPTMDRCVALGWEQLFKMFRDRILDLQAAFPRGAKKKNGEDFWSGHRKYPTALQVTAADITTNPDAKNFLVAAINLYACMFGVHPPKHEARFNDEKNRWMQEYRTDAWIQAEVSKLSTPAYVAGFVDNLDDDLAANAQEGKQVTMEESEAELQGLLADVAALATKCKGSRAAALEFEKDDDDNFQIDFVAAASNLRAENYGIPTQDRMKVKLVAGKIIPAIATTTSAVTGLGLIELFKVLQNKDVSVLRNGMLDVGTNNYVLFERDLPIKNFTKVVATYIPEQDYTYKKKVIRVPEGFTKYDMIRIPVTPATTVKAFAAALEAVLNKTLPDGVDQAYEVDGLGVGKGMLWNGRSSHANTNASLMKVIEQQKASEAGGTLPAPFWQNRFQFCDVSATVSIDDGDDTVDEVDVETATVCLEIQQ
In words: Leishmania donovani Ubiquitin Activating Enzyme (LdE1). The experiment is classed as functional. The conditions noted are these: 30 µM.

Experiment [3] addresses AMP-activated protein kinase, AMPK (Homo sapiens) (UniProt P54646+O43741+P54619+Q9UGJ0+Q9Y478+Q13131+Q9UGI9). In words: AMP-dependent Kinase enzyme assay. An in vitro enzyme assay that detects ADP turnover that is directly proportional to AMPK activity. This uses naive AMPK that is activated during the assay with MK-8722. Type of experiment: functional. As to conditions: 30 µM.

The target of experiment [4] is Sialic acid-binding Ig-like lectin 9 (Homo sapiens) (UniProt Q9Y336). Briefly: Hs-Siglec9 ALPHAscreen SOP 20170721. The conditions noted are these: 10 µM.
Sialic acid-binding Ig-like lectin 9 (Homo sapiens), sequence (Q9Y336 whole entry): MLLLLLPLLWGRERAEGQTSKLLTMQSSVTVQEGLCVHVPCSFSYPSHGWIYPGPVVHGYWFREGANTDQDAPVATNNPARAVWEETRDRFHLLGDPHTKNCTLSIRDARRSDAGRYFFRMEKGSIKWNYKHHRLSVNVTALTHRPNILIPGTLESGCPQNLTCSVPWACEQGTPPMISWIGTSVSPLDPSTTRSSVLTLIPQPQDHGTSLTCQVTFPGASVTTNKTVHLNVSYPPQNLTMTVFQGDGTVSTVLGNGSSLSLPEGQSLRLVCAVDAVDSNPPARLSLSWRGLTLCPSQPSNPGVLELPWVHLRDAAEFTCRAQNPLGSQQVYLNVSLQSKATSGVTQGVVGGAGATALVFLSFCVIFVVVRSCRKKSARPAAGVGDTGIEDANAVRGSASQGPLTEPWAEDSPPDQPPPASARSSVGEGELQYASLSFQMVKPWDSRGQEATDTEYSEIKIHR
Another experiment relates to Trypanosoma cruzi. Briefly: Trypanosoma cruzi phosphomannomutase and mannose-1-phosphate guanylyltransferase assay. Type of experiment: functional. As to conditions: 10 µM.
Experiment [5] concerns the target T2, Arginase-2, mitochondrial (Homo sapiens) (UniProt P78540).
T2 sequence (whole entry): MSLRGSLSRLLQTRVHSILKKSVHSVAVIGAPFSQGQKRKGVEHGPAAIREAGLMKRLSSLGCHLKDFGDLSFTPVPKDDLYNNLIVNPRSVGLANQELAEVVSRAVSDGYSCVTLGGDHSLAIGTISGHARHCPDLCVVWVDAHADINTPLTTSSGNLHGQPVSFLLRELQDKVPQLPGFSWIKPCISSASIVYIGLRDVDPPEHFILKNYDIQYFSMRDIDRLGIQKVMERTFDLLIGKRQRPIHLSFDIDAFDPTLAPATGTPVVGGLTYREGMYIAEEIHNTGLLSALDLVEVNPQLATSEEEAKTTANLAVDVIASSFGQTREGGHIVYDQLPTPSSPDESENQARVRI
In words: in vitro enzyme assay to detect the production of urea directly proportional to the activity of Arginase II. Note: in the data most compounds retested in dose-response had high values. Type of experiment: functional. The conditions noted are these: 33.3 µM.

For experiment [6], the target named is T3, Proteasome subunit beta (Trypanosoma cruzi) (UniProt O96673).
T3 sequence (whole entry): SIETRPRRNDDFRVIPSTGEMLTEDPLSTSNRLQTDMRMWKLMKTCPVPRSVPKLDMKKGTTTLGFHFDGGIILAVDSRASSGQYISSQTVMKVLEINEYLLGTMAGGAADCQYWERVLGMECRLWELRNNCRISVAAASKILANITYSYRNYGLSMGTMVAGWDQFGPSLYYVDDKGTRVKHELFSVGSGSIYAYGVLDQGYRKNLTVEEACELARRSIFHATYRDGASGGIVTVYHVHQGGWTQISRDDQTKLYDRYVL
Briefly: Trypanosoma cruzi proteasome chymotrypsin-like activity (TcProtChymo) assay. Note: in the data most compounds retested in dose-response had high values. The conditions noted are these: 9.37 µM. The experiment is classed as functional.

For a further experiment, the species on record is Homo sapiens. In words: To identify inhibition of the IFN signalling (Jak-Stat) pathway via expression of an eGFP reporter gene under the control of an IFN-stimulated response element (ISRE) containing MxA promoter. The conditions noted are these: 30 µM. The experiment is classed as functional.
The target in experiment [7] is T4, Tyrosyl-tRNA synthetase, putative (Trypanosoma cruzi (strain CL Brener)) (UniProt Q4DSP6).
T4 sequence (whole entry): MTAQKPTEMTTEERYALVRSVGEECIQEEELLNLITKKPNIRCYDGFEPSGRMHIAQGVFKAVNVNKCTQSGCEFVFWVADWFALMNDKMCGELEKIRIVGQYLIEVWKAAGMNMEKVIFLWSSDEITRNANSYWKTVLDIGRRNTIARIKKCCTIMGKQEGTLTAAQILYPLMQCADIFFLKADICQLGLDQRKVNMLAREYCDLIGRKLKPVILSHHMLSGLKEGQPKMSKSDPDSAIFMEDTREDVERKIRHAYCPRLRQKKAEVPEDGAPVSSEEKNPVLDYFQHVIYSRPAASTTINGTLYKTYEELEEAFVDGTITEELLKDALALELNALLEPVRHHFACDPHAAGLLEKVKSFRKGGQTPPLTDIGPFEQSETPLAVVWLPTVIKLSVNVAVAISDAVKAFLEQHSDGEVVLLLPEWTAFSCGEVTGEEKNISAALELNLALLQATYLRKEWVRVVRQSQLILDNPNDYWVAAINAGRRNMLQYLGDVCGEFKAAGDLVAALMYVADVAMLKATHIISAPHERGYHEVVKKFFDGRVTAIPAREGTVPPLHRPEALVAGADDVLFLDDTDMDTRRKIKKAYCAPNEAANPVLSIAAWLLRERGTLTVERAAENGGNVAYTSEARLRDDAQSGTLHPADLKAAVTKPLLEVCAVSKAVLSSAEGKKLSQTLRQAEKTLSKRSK
Briefly: Trypanosoma cruzi tyrosyl tRNA synthetase (TcYRS) _High Tyrosine SOP. Note: in the data most compounds retested in dose-response had high values. The experiment is classed as functional. As to conditions: 30 µM.

The target of experiment [8] is T4, Tyrosyl-tRNA synthetase, putative (Trypanosoma cruzi (strain CL Brener)). In words: Trypanosoma cruzi tyrosyl tRNA synthetase (TcYRS) SOP. The experiment is classed as functional. As to conditions: 30 µM.
The target of experiment [9] is Chromo domain-containing protein 1 (Saccharomyces cerevisiae (strain ATCC 204508 / S288c) (Baker's yeast)) (UniProt P32657). Briefly: ScCHD-1 Enzyme Inhibition Assay. Note: in the data most compounds retested in dose-response had high values. The experiment is classed as functional. As to conditions: 30 µM.
Chromo domain-containing protein 1 (Saccharomyces cerevisiae (strain ATCC 204508 / S288c) (Baker's yeast)), sequence (P32657 whole entry, the tested form may be a part): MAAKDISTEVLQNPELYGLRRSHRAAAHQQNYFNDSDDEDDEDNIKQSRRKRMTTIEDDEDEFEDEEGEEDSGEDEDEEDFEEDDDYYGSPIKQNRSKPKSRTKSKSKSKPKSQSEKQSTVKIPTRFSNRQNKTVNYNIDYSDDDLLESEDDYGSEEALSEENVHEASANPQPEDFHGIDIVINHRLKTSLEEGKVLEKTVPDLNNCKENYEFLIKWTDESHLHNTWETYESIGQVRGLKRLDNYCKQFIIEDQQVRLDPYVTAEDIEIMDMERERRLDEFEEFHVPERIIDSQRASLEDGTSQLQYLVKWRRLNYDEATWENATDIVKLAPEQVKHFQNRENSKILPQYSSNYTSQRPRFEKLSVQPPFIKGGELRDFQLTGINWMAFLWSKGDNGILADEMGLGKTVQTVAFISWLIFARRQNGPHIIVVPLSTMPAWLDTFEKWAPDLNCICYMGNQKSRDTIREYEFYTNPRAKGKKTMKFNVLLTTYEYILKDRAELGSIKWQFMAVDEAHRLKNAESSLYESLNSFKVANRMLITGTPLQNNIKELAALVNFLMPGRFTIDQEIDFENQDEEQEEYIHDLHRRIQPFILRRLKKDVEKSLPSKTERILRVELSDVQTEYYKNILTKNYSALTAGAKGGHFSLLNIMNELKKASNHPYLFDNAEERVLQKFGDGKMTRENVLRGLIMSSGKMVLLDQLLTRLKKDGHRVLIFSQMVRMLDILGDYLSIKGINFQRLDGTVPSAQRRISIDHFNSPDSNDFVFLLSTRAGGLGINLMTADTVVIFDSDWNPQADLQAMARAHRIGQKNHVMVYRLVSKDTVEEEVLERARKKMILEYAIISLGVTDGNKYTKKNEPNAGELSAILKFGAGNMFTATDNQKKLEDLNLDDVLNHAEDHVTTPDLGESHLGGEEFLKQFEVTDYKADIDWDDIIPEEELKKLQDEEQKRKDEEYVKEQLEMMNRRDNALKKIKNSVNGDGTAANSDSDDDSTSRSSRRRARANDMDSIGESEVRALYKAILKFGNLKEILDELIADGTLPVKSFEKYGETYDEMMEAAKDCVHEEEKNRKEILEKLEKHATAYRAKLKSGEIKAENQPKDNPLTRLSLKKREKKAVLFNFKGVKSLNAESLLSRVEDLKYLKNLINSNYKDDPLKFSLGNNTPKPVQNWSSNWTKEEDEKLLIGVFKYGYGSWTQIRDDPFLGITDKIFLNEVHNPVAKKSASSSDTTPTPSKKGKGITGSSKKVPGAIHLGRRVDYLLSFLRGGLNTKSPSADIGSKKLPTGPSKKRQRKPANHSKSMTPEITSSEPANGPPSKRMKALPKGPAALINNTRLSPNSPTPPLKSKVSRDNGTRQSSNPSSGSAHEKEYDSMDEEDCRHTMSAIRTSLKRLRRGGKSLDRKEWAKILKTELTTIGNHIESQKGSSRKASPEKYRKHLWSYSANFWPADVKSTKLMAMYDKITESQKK

For some of these results: Potency and affinity values are given separately.

Protein translocase subunit SecA (Escherichia coli (strain K12)), sequence (P10408 whole entry): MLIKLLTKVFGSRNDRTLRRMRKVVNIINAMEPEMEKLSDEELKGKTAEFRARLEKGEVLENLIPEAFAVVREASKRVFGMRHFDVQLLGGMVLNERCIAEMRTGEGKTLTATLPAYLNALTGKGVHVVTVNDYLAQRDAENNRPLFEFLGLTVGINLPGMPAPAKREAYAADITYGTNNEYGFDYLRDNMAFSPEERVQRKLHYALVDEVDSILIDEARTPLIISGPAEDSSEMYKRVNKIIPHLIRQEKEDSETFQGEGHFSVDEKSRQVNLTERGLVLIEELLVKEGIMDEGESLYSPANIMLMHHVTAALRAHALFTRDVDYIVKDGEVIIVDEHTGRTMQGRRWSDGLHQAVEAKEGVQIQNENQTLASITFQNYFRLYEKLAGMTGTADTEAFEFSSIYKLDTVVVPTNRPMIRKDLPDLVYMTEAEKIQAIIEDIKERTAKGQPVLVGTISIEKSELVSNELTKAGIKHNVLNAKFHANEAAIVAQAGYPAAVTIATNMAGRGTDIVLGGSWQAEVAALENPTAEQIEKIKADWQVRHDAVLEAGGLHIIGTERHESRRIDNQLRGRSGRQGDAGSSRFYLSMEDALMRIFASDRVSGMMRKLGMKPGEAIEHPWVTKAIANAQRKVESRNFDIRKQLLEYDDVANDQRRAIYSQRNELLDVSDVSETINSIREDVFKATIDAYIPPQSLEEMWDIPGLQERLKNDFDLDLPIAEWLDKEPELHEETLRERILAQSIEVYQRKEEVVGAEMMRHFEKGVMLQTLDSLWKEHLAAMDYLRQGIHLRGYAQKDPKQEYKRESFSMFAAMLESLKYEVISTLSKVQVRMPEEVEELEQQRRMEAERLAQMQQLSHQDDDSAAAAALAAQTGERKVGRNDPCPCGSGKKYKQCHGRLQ

As for `Cc1ccc(C2(CN3CCCC3)CCNCC2)nc1`, the Percent Effect in [1] is -3.03%; in [2], 8.11%; in [3], -4.02%; in [4] it was 3.83%; in the experiment with Trypanosoma cruzi, 2.32%; in experiment [5] it was -2.86%. Also, the Percent Effect is 11.6% in experiment [6]; -11.7% in the experiment listed under Homo sapiens; 10.1% in experiment [7]; 9.76% in [8]; -0.82% in [9].
Turning to `COc1ccc(CNC(=O)NC2CCC(O)CC2)c(C(F)(F)F)c1` (stereo not drawn), the Percent Effect is -1.24% in experiment [1]; -9.72% in experiment [2]; -2.59% in experiment [3]; -9.45% in [4]; -4.57% with Trypanosoma cruzi; 1.32% in [5]. For the same compound, the Percent Effect in experiment [6] is 14%; in the experiment listed under Homo sapiens it was -1.15%; in experiment [7], 3.16%; in experiment [8], 2.56%; in experiment [9] it was -2.64%.
For the compound `Cc1nnc2n1CCN(CCOc1ccccc1)C2`, the Percent Effect was -2.71% in experiment [1]; -1.27% in experiment [2]; 9.45% in [3]; -0.787% in experiment [4]; -0.308% in the experiment with Trypanosoma cruzi; 3.66% in [5]. For the same compound, the Percent Effect is 3.43% in experiment [6]; 0.176% in the experiment filed under Homo sapiens; 2.08% in [7]; 0% in experiment [8]; -7.58% in [9].
Consider `CC(=O)NCCNC(=O)c1sc(-c2ccc(C)cc2C)nc1C`, for which the Percent Effect was -2.37% in [1]; 10.8% in experiment [2]; -0.818% in experiment [3]; -4.19% in experiment [4]; -7.89% with Trypanosoma cruzi; 3.51% in [5]. Also, the Percent Effect in experiment [6] came out at 8.26%; in the experiment listed under Homo sapiens, 10.8%; in [7], 4.95%; in experiment [8], 11%; in experiment [9], 7.83%.
For `Cc1noc(C)c1CN(C)C(=O)c1ccc(NC2CC2)nc1`, the Percent Effect in experiment [1] is -1.87%; in experiment [2], 15.8%; in experiment [3] it was -5.49%; in experiment [4] it was 6.74%; in the experiment on Trypanosoma cruzi, 1.59%; in [5] it was 2.88%. Further, the Percent Effect in experiment [6] is 5.84%; in the experiment listed under Homo sapiens it was -7.41%; in [7] it was 9.36%; in [8] it was 18.5%; in [9], -4.25%.
Turning to `Cc1cccc(OCCC(=O)N2CCCN(C(N)=O)CC2)c1C`, the Percent Effect in experiment [1] is -5.63%; in [2] it was -63.3%; in [3], -5.53%; in experiment [4] it was -0.36%; in the experiment on Trypanosoma cruzi, -9.54%; in [5], 3.8%. For the same compound, the Percent Effect was 3.85% in [6]; 27.5% in the experiment filed under Homo sapiens; -3.45% in experiment [7]; -8.86% in experiment [8]; -6.9% in experiment [9].
As for `Cn1ccnc1C(NCc1csc(Br)c1)c1ccccc1` (stereo not drawn), the Percent Effect in [1] is -4.88%; in [2], 21.6%; in experiment [3] it was 3.42%; in [4] it was 17.4%; in the experiment with Trypanosoma cruzi, 4.92%; in experiment [5], 1.66%. For the same compound, the Percent Effect is 13.8% in experiment [6]; 12.7% in the experiment filed under Homo sapiens; 12.9% in experiment [7]; 30.5% in [8]; -7.11% in [9].
`CC(C)(C)NC(=O)C1CSCN1S(=O)(=O)c1ccc(F)cc1` (stereo not drawn): the Percent Effect in experiment [1] is -1.95%; in experiment [2], 6.33%; in experiment [3], 3.86%; in experiment [4], -0.312%; with Trypanosoma cruzi it was -4%; in experiment [5], -4.52%. The Percent Effect in [6] was 15.4%; in the experiment listed under Homo sapiens, 21.8%; in experiment [7], 7.29%; in experiment [8], 20.2%; in experiment [9], -14.6%.

For the origin of these results see ChEMBL document CHEMBL3988442, “University of Dundee, Small-Polar-MMV Screening Library” (2021).
